9 compounds from PubChem BioAssay (NCI) can be followed below.

Common to all, as to assay: NCI-60 one-dose screen, 48 h (100 = growth as untreated, 0 = no growth, -100 = all killed)
Common to all, as to details: 10 µM

Test [1] relates to SK-MEL-2 melanoma.
In test [2] the test system is EKVX NSCLC.
Test [3] has as its system SN12C renal.
The test system of test [4] is UO-31 renal.
Test [5] concerns ACHN renal.
The subject of test [6] is CAKI-1 renal.
In test [7] the test system is A498 renal.
In test [8] the test system is MOLT-4 leukemia.
Test [9] has as its system SR leukemia.
Test [10] has as its system RPMI-8226 leukemia.
Test [11] concerns OVCAR-8 ovarian.
In test [12] the test system is OVCAR-5 ovarian.
Test [13] has as its system OVCAR-4 ovarian.
Test [14] concerns SK-OV-3 ovarian.
In test [15] the test system is IGROV1 ovarian.
Test [16] deals with OVCAR-3 ovarian.
The subject of test [17] is HS 578T breast.
Test [18] deals with NCI/ADR-RES ovarian.
The subject of test [19] is CCRF-CEM leukemia.
The test system of test [20] is TK-10 renal.

This is part of a sample that, as a whole, favours compounds with a hit. Of some 83,000 tested, about 20% had one in any assay.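 Step 1: grow cells in 96-well plates. Step 2: add test compound at a single concentration. Step 3: incubate 48 h. Step 4: record percent growth.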 Unmarked numbers belong to inactive results. The source made the active and inactive calls. How the source made its calls: active means growth percent below 10; inactive means the rest.

In the case of `C/C(=N\O)c1ccc(NC(=O)CSc2nnc(-c3ccccc3)n2-c2ccccc2)cc1`, the growth in test [1] was 118%; in [2], 91.9%; in [3], 72.4%; in test [4], 76.2%; in test [5], 63.7%; in test [6] it was 85.6%. For the same compound, the growth in [7] was 92.7%; in test [8], 95.2%; in test [9], 106%; in [10], 91.2%; in [11], 84.7%; in test [12] it was 86.2%. For the same compound, the growth in test [13] was 87.3%; in test [14], 39.3%; in [15], 76.7%; in test [16], 81.4%; in test [17], 62.5%; in [18], 90.8%.
For `COc1cc2c(Nc3ccc(S(N)(=O)=O)cc3)ncnc2c(OC)c1OC`, the growth is 92.4% in [1]; 100% in [2]; 93.5% in test [3]; 67.3% in [4]; 99.4% in test [5]; 92% in [6]. In addition, the growth is 103% in [7]; 97.3% in test [8]; 99.9% in test [9]; 99.1% in [10]; 106% in [11]; 105% in test [12]. For the same compound, the growth in test [13] is 102%; in [14], 75.5%; in [15] it was 96.1%; in test [16], 90.4%; in test [17], 96%; in [18] it was 96.5%.
Regarding `NS(=O)(=O)c1ccc(N2N=C(c3ccccc3)CCC2=O)cc1`, the growth in [1] was 107%; in [2] it was 130%; in [3], 101%; in test [4], 104%; in test [5] it was 114%; in test [7], 83%. Also, the growth in test [19] was 108%; in test [8], 93.2%; in test [9], 66.5%; in test [10] it was 94.5%; in test [11], 98%; in test [12] it was 112%. The growth in test [13] was 95.8%; in test [14] it was 113%; in [16], 158%; in test [17], 113%; in test [18], 98%.
`Cc1ccc(C(SCC(N)C(=O)O)(c2ccc(C)cc2)c2ccc(C)cc2)cc1` (stereo not drawn): the growth in test [1] is -52.1% (active); in test [2], -8.36% (active); in test [3], 42.3%; in [4] it was 25.3%; in [5], 60.3%; in [7] it was 46.3%. Also, the growth in [19] is 6.77% (active); in test [8] it was 7.71% (active); in test [10] it was -36.6% (active); in test [11] it was 7.22% (active); in [12], 38.6%; in test [13], 47.8%. Moreover, the growth in test [14] was 26%; in test [16] it was -42.6% (active); in test [17], -15.3% (active); in test [18] it was 57.8%.
Take `COc1cc2cc(Oc3ccc(NC(=O)Nc4cccc(C(F)(F)F)c4)cc3)c(C)nc2cc1OC`: the growth was -35.8% (active) in test [1]; 15.4% in test [2]; 17.2% in test [3]; 11.3% in test [4]; 11.2% in test [5]; 9.13% (active) in test [6]. Moreover, the growth in test [7] is 21.7%; in [19] it was 6.41% (active); in [8] it was 0.812% (active); in [9], -6.62% (active); in test [10], -5.94% (active); in test [11], 8.32% (active). Also, the growth in [12] was 27.8%; in test [13], 31.7%; in [14] it was 3.35% (active); in test [15] it was 8.77% (active); in test [16], -0.54% (active); in [17], 22.5%. Further, the growth in [18] was 6.98% (active).
On to `CCN(CC)CCN1c2nc3ccccc3cc2Sc2cc3ccccc3nc21`, for which the growth in test [1] is -35.9% (active); in test [2] it was -3.38% (active); in [3] it was 27%; in [20] it was 82%; in [5] it was 24.9%; in test [6], 8.6% (active). Further, the growth was 25.7% in test [7]; -27.3% (active) in test [19]; -47.8% (active) in test [8]; -53% (active) in [9]; -15.9% (active) in test [10]; 7.3% (active) in test [11]. Besides, the growth in test [12] is 13.6%; in test [13] it was 15.8%; in [14], 46%; in [16] it was 27.1%; in test [17], 12.4%; in test [18], 4.85% (active).
As to `O=C1/C=C/[C@@H](O)[C@@H]2C[C@@H](O)C[C@H]2/C=C/CCC[C@@H](C(F)(F)F)O1`, the growth is 86.3% in test [1]; 90.4% in test [2]; 90.3% in [3]; 73.7% in [20]; 98.3% in test [5]; 98.4% in [6]. Further, the growth in test [7] is 84.8%; in [19], 92.2%; in test [8], 84.7%; in test [9] it was 102%; in [10], 97.7%; in [11], 83.2%. Besides, the growth in [12] is 107%; in [13], 75.3%; in [14], 96%; in test [15], 105%; in [16], 69.8%; in [17], 74.2%. For the same compound, the growth in [18] is 92.5%.
For `CN(C)CCOc1ccc(-c2nc3sccn3c2-c2ccnc(S(C)(=O)=O)n2)cc1`, the growth in test [1] is 111%; in test [2], 102%; in test [3], 101%; in test [4] it was 97.1%; in test [5], 106%; in test [6] it was 98.8%. In addition, the growth is 96.3% in test [7]; 91% in [19]; 109% in test [8]; 109% in test [9]; 89.6% in test [10]; 106% in test [11]. Also, the growth is 107% in [12]; 95.9% in test [13]; 88.6% in [14]; 115% in test [15]; 115% in [16]; 101% in [17]. The growth in test [18] is 102%.
On to `Cc1cc(Cl)ccc1Nc1nc(C(F)(F)F)ccc1C(=O)N/N=C/c1c(Cl)cccc1Cl`, for which the growth in test [1] is -17.4% (active); in test [2], 0.628% (active); in [3], 6.51% (active); in test [4], 4.21% (active); in [5] it was -8.52% (active); in [6], -22.7% (active). Besides, the growth in [7] was -60.8% (active); in test [19], -18% (active); in test [8], -16.8% (active); in test [9], -26.6% (active); in [10], -15.1% (active); in [11] it was 9.98% (active). Further, the growth in test [12] was 24.8%; in test [13], 7.14% (active); in test [14], -12.9% (active); in test [15], 4.15% (active); in [16] it was -2.74% (active); in test [17], -22.1% (active). Further, the growth in test [18] was 11.9%.
